# Source: PubChem BioAssay AID935 (National Center for Advancing Translational Sciences (NCATS), 2007)
# Results filed as inconclusive are left out. Activity calls are given as the source filed them. Calls follow the shape of the full dose curve.
# Test: Confirmation Concentration-Response Assay for Identification of Small Molecule Agonists of Stat Signaling Pathway
# Settings: SIE-bla cells, IL-6 STAT beta-lactamase reporter, 5 h
# Description: NIH Molecular Libraries Screening Centers Network [MLSCN] NIH Chemical Genomics Center [NCGC] MLSCN Grant: None NCGC Assay Overview: This assay is a retest of actives identified from the Stat signaling pathway assay (PubChem AID 446). The Stat assay is cell-based and measures Interleukin 6 (IL-6) mediated modulation of a beta-lactamase reporter gene controlled by a STAT inducible element (SIE-bla cells, Invitrogen). IL-6 is a cytokine that signals via the JAK/STAT pathway and is implicated in cancer and inflammation. SIE-bla cells are induced by IL-6 at 40 pM EC50 and inhibited by the pan JAK inhibitor, 2-(1,1-Dimethylethyl)-9-fluoro-3,6-dihydro-7H-benz[h]-imidaz[4,5-f]isoquinolin-7-one, at approximately 10 nM IC50. Plated cells were incubated overnight and on the following day, stimulated with 40 pM IL-6 for 5 hrs. The assay was stimulated with an EC50 of IL-6 to retest activators of STAT signaling.
# NCGC Assay Protocol Summary: Cells were trypsinized, washed in assay medium (AM, OPTI MEM with 0.5% fetal bovine serum, 0.1 mM nonessential amino acids, 1 mM sodium pyruvate, 10mM HEPES pH 7.3, 100U/ml penicillin, and 100 ug/ml streptomycin) and suspended at […] in AM. Approximately 2500 cells in 5 uL/well was dispensed into 1536-well plates and the cells were incubated overnight at 37 C. 23 nL of compound were delivered by a pin tool and 1 uL of IL-6 (40 pM final concentration in AM) was added. After plates were incubated at 37 C for 5 hrs, 1uL of detector mix (LiveBLAzerTM, Invitrogen) was added, the plates incubated at room temperature for 2.5 hrs, and fluorescence intensity at 460 and 530 nm emissions was measured at 405 nm excitation by an Envision (Perkin Elmer).
row,SMILES,Potency
1,Cc1cc(=O)oc2c(CN3CCCCC3)c(O)c(Cl)cc12,10 µM (active)
2,Cc1ccc(S(=O)(=O)N2CCN(c3nc(C(C)C)c4c(c3C#N)CC(C)(C)OC4)CC2)cc1,10 µM (active)
3,CC1CCN(c2oc(-c3ccccc3Cl)nc2C#N)CC1,6.31 µM (active)
4,CN(C)c1ccc(-c2nn3c(-c4ccc(Cl)cc4)nnc3s2)cc1,3.16 µM (active)
5,Cc1ccc(CNC(=O)c2cc3c(=O)n4ccccc4nc3n(CC3CCCO3)c2=N)cc1 (stereo unspecified),10 µM (active)
6,Nc1ncnc2c1ncn2[C@@H]1O[C@H](COP(=O)(O)O)[C@@H](O)[C@@H]1O,25.1 µM (active)
7,CCN(CC)CCN1C(=O)c2cccc3cc(N)cc(c23)C1=O,15.8 µM (active)
8,CCN(CC)CCC[C@H](C)Nc1c2ccc(Cl)cc2nc2ccc(OC)cc12,12.6 µM (active)
9,CCOC(=O)c1cc2c(=O)n3cccc(C)c3nc2n(C)c1=N,3.98 µM (active)
10,CCNC(=O)c1cc2c(=O)n3cccc(C)c3nc2n(CCc2ccccc2)c1=N,12.6 µM (active)
11,COc1cccc2c1C(=O)c1c(O)c3c(c(O)c1C2=O)C[C@@](O)(C(=O)CO)C[C@@H]3O[C@H]1C[C@H](N)[C@H](O)[C@H](C)O1,3.98 µM (active)
